Compounds with a hit are over-represented: about 7.7% of the library has one in this group of screens.
FMDV antiviral: blocks foot and mouth disease virus; Potency, µM (series often up to 57.9 µM), without a hit: at the highest dose activity change, negative = inhibition, actives largely listed as inhibitors; 410,000 compounds, 1.2% hits; FMDV antiviral cell-based qHTS; calls by dose curve; tested in HEK293T cells; further: read-out not given here; potency means the concentration at half of the fitted maximal effect; nearly all actives have a fitted effect of over 45% in size
RE007 growth inh: less growth of the S. pombe RE007 Vpr strain. 360,000 compounds, 0.21% hits. AID 651644. S. pombe RE007 Vpr strain, BacTiter-Glo ATP luminescence, 24 h. Potency, µM (doses to about 92.2 µM), for the others: at the highest dose activity change, negative = less growth, usual class: inhibitors; active means well fitted falling curve with a large enough effect; inconclusive means small, poorly fitted or top-dose-only effect; inactive means no such curve, though single readings can be large or run the other way; further: potency means the concentration at half of the fitted maximal effect; nearly all actives have a fitted effect of over 50% in size
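Fission yeast strain RE007, carrying one chromosomally integrated HIV-1 vpr copy, was seeded at OD 0.01 in PMG+AL medium with 23 nL pinned compound. After 24 h at 30 °C and 99% humidity, viability was read by BacTiter-Glo luminescence.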
Sm TGR block: inhibitors of Schistosoma mansoni thioredoxin glutathione reductase | 360,000 compounds, 3% hits | Potency, µM (top dose mostly 114 µM), for the others: at the highest dose activity change, negative = inhibition, most hits filed as inhibitors | Q962Y6 | purified TGR, DTNB reduction, TNB absorbance 405 nm; further: potency means the concentration at half of the fitted maximal effect; nearly all actives have a fitted effect of over 60% in size
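TGR 20 nM + NADPH 100 uM (dispensed conc.), cpd preinc 15 min RT; start with NADPH (500 uM addition) then DTNB (15 mM addition). Kinetic TNB absorbance, 405 nm filter. Four-parameter Hill fit across titration.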
Giardia FBPA inh: Giardia lamblia aldolase inhibition; A8B2U2; purified Giardia FBPA; Potency, µM (doses to about 59.6 µM), for inactives: at the highest dose activity, negative = inhibition, most hits filed as inhibitors; 290,000 compounds, 0.71% hits; further: potency means the concentration at half of the fitted maximal effect; nearly all actives have a fitted effect of over 55% in size
Target sequence (A8B2U2 whole entry, looked up): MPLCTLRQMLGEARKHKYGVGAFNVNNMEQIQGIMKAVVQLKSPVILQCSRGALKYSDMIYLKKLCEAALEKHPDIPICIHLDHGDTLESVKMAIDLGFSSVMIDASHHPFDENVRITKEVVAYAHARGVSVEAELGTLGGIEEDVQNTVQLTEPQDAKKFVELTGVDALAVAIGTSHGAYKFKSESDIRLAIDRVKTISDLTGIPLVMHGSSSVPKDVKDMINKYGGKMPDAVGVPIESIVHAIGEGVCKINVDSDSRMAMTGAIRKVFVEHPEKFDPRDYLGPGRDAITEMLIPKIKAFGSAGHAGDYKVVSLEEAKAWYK
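40 nM FBPA preincubated 10 min at RT with compound (up to 57.5 uM final), then substrate plus GAPDH/TPI/NAD/arsenate coupling and diaphorase/resazurin added. Fluorescence read after 20 min at RT, 525/598 nm.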
TbPYK inhibitor: blocks Trypanosoma brucei pyruvate kinase | Q57TT1 | TbPYK enzyme, Kinase-Glo Plus ATP luminescence, 45 min | Potency, µM (highest dose often 76.8 µM), for inactives: at the top dose activity, negative = inhibition, most hits filed as inhibitors | 410,000 compounds, 0.12% hits; further: potency means the concentration at half of the fitted maximal effect; nearly all actives have a fitted effect of over 50% in size
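Assay buffer: 50 mM TEA pH 7.2, 100 mM KCl, 10 mM MgCl2, 0.05% BSA, 0.01% Tween-20. Pyruvate kinase from T. brucei plus substrate met compound, then ADP (130 uM final). Luminescence was read post 45 min RT.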
HCMV inh: inhibitors of human cytomegalovirus. HFF cells, HCMV-luciferase reporter, 72 h; stronger effect = lower value. activity change, negative = inhibition, % at 57.5 µM. 410,000 compounds, 4.5% hits; in the data active means activity change below about -60%; inconclusive means no clear call, values can overlap the other calls; inactive means above about -39%
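After 16 h attachment at 37C, HFF cells received test compound and HCMV-luciferase (1 PFU/cell); reporter luminescence read 72 h later, data normalized against buffer-only and known inhibitor Salinomycin.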
Numbers without * were called inactive; ? = inconclusive; / = no result given; [ ] = dose if it differs, or a comment. Unless noted, the call rests on the fitted dose curve; in most records, active means well fitted curve in the direction sought with a large enough effect; inconclusive means small, poorly fitted or top-dose-only effect, or another doubt; inactive means no such curve, though single readings can be large; an effect the other way counts as inactive or inconclusive. On the % scale 0 is the no-effect control and ±100 the full control effect.

SMILES | FMDV antiviral | RE007 growth inh | Sm TGR block | Giardia FBPA inh | TbPYK inhibitor | HCMV inh
O=C(Nc1ncccn1)c1cc(-c2ccc(F)cc2)nc2ccccc12 | 31.6µM* | -21.9% | 4.1% | -0.3% | 3.0% | -31.4
COc1ccc(C(=O)OCc2nnc(-c3ccccc3)o2)cc1S(=O)(=O)N1CCOCC1 | 16.6% | 3.5% | -1.6% | / | 4.3% | -32.8
COc1ccc(COC(=O)N/N=C2/C[C@@H](O)[C@@H](O)[C@@H]3[C@@H]4C(=O)N(c5cccc(Oc6ccccc6)c5)C(=O)[C@H]4CC[C@H]23)cc1 | / | / | / | 0.4%[12.9 µM] | / | /
COCCn1cnc2cnc(Nc3cc(OC)c(OC)c(OC)c3)cc21 | / | / | / | / | / | 30.3
Cc1nc(-c2ccccn2)nc(N(C)c2ccccc2)c1Cl | -8.4% | -11.2% | -4.8% | 15.1% | 0.1% | -61.2*
Cc1ccc2nc(NCCN)c3ncc(C)n3c2c1 | / | / | / | -8.6% | / | /
Cc1ccc(C)n1-c1cccc(C(=O)O)c1 | / | / | 8.91µM* | -25.0% | / | /
Cc1ccccc1-n1c(/C=C/c2ccc(N(C)C)cc2)nc2ccccc2c1=O | -26.4% | / | 2.1% | / | -0.1% | -82.2*
O=C(Nc1cccc(Cl)c1)OCc1cn(-c2ccccc2)nn1 | 2.51µM* | 2.4% | 2.7% | -4.2% | -4.5% | -15.0
O=C1C(C2=C(O)c3ccccc3C2=O)=Nc2ccccc21 | 23.8% | ? | ? | -20.9% | ? | -78.0*
COC(=O)C1=C(O)/C(=C/c2cccc(OC)c2O)N=C1C | 52.2% | -3.7% | 2.3% | -12.3% | -24.0% | ?
O=c1[nH]c(SCCOc2ccccc2F)nc2ccccc12 | 15.6% | -11.4% | -8.3% | 0.3% | -19.7% | 86.7
Cc1ccc2c(c1)=C/C(=C\c1c(O)[nH]c(=S)[nH]c1=O)C(=O)N=2 | / | / | 12.6µM* | ? | / | /
CCOC(=O)C(C)Sc1nnc2cc(C)c3ccccc3n12 (stereo not given) | -8.5% | / | -0.5% | / | -1.1% | 2.5
COc1ccc(N2CCN(C(=O)c3cnn(-c4ccc(OC)cc4)c3C3CCN(C(=O)OC(C)(C)C)CC3)CC2)cc1 | 2.9% | / | 3.8% | / | -0.2%[15.4 µM] | ?
OC[C@@H](O)[C@H](O)C(/C=N/Nc1ccccc1)=N\Nc1ccccc1 | 9.1% | 114.3% | 20µM* | -14.9% | -7.7% | 64.9
Cc1ccc(S(=O)(=O)NCCc2nnc3ccc(SCc4ccccc4C)nn23)cc1 | -9.1% | / | -1.8% | / | 0.4% | 18.1
COc1ccc(OC)c(N/C(C)=C/C(=O)c2ccccc2)c1 | 10.3% | 5.7% | 1.0% | -12.7% | -6.4% | 48.8
COc1ccc2nc(NC(=O)c3nc(S(=O)(=O)Cc4ccccc4)ncc3Cl)sc2c1 | 25.1µM* | / | 3.9% | / | -3.7% | -100.7*
CCOc1ccc(N2C(=O)CC(SCc3nc4ccccc4[nH]3)C2=O)cc1 (stereo not given) | -1.5% | 10µM* | 44.7µM* | -16.9% | 5.5% | 10.4
C[C@]12CCC(=O)C=C1C=C[C@@H]1[C@@H]2CC[C@@]2(C)[C@H]1CC[C@@]21CCC(=O)O1 | ? | 32.6% | -16.2% | 4.9% | 3.5% | ?
CC(C)(C)OC(=O)NCCCC[C@@H](C(=O)NCCCCCCCCCCC(=O)N1CCN(C(=O)OC(C)(C)C)CC1)n1cc(CCO)nn1 | 14.1µM* | 2.7% | -7.2% | / | -6.1% | -21.2
COc1ccc(Cl)cc1NC(=O)N1CCN(Cc2cc(=O)n3nc(-c4ccccc4)sc3n2)CC1 | -31.3% | / | 6.2% | / | 2.8% | 5.9
COc1ccc(-c2cc(C(=O)Nc3cc(C(F)(F)F)ccc3Cl)no2)cc1 | 7.6% | / | -3.0% | / | 1.0% | 14.2
Cc1ccccc1-n1c(-c2ccc(Br)o2)n[nH]c1=S | -21.9% | -2.6% | / | / | ? | -10.3
SMILES | FMDV antiviral | RE007 growth inh | Sm TGR block | Giardia FBPA inh | TbPYK inhibitor | HCMV inh
CC(=O)N[C@H]1[C@H](O[C@@H]2c3ccc(c(Cl)c3)Oc3cc4cc(c3O[C@@H]3O[C@H](CO)[C@@H](O)[C@H](O)C3C)Oc3ccc(cc3Cl)C[C@H]3NC(=O)[C@@H](N)c5ccc(O)c(c5)Oc5cc(O)cc(c5)[C@H](NC3=O)C(=O)N[C@H]4C(=O)N[C@H]3C(=O)N[C@@H]2C(=O)N[C@@H](C(=O)O)c2cc(O)cc(O[C@H]4O[C@H](CO)[C@@H](O)C(O)[C@@H]4O)c2-c2cc3ccc2O)O[C@H](CO)[C@@H](O)[C@@H]1O (stereo not given in full) | / | / | / | / | 3.2%[33.2 µM] | /
Oc1c(N=Nc2ccc(F)cc2)ccc2ccccc12 | 14.1µM* | -23.5% | -20.3% | ? | ? | 96.8
NS(=O)(=O)c1ccc(CCNC(=O)c2cc(-c3ccc(Br)cc3)nc3ccccc23)cc1 | 11.7% | -23.0% | -3.4% | 0.7% | -3.2% | -88.2*
Cc1ccc(NC(=O)CSC(C)C(=O)OCC(=O)N2CCN(C(=O)c3ccco3)CC2)cc1 (stereo not given) | 10.7% | 1.8% | 50.1µM* | / | -9.1% | -21.8
CC(C)CCOc1ccc(C(=O)O)cc1 | 4.2% | -2.1% | -5.8% | 22.4% | -2.2% | -30.6
Cc1cccc(CSc2nc3ccccc3c(=O)n2C)c1 | ? | -1.1% | 3.2% | / | -6.4% | -75.9*
Cc1ccccc1CSc1ccc(-c2cccs2)nn1 | 5.9% | / | -9.0% | / | -0.5% | 51.0
Cc1nn2c(NCc3ccccn3)c3c(nc2c1-c1ccccc1)CCC3 | ? | -18.8% | 25.1µM* | -7.9% | -1.8% | -83.4*
O=C(Nc1cc(Sc2ccccn2)cc([N+](=O)[O-])c1)c1ccc(Cl)cc1 | 28.2µM* | 9.8% | 10.0% | -14.7% | -2.8% | -17.6
N#Cc1ccc(NC(=O)COCc2cc(-c3ccco3)on2)cc1 | -6.0% | / | -8.3% | / | 8.5%[15.4 µM] | 0.0
CC(=O)C(Cc1ccc(Cl)nc1)(Cc1ccc(Cl)nc1)C(C)=O | -12.9% | -24.7% | 0.4% | -0.1% | 4.7% | 42.6
Brc1cc2[nH]cnc2c2ccccc12 | 5.5% | -19.8% | ? | 17.7µM* | -10.0% | 21.0
C[C@]12CCC(=O)C=C1C=CC1C2CC[C@]2(C)C(=O)CCC12 (stereo not given in full) | -22.6% | -9.8% | / | / | -6.2% | -69.9*
COCc1nc2ccccc2n1Cc1ccc(C(C)(C)C)cc1 | 11.2% | / | ? | / | 0.0% | 19.0
COc1cc(-c2cc3n(C)c(C)c(CCC(=O)NC4CCC(C)CC4)c(=O)n3n2)cc(OC)c1OC (stereo not given) | 9.9% | / | 1.6% | / | 4.3% | 99.6
O=C(Oc1ccc(F)cc1)c1nc(SCc2ccc(F)cc2)ncc1Cl | -11.6% | / | 0.0% | / | -2.7% | ?
COc1ccccc1Cn1cc(C(=O)c2ccc(Cl)cc2)c(=O)c2ccccc21 | 0.0% | / | 4.0% | / | -1.7% | -100.6*
CCOC(=O)c1ccc(NC(=S)N(CCN(C)C)Cc2cccs2)cc1 | 54.2% | 7.5% | 13.2% | 2.3% | -2.8% | -61.2*
O=C(CCC(=O)c1ccc(F)cc1)OCc1nnc(-c2ccc([N+](=O)[O-])cc2)o1 | -15.0% | -28.9% | 20µM* | / | 0.3% | 0.0
COc1ccc(CN2CCN(C(C)=O)CC2)cc1OC1CCN(C(=O)c2ccc3ccccc3n2)CC1 | 11.9% | / | / | / | / | /
COCc1ccc(CN2CCOc3c(O)cc(-c4cc(C)c5ccc(F)cc5n4)cc3C2)o1 | 8.1% | / | / | / | / | /
